Most compounds without a hit are left out; they make up all but 2.3% or so of the library.
Pf Dd2 growth: inhibitors of Plasmodium falciparum Dd2 growth; 94,000 compounds, 2.3% hits; P. falciparum Dd2 growth, SYBR Green, 72 h; active compounds read low; activity change, % at 10 µM; in the data active = activity change below about -80%; inconclusive = no clear call, values can overlap the other calls
C diff growth: blocks growth of Clostridium difficile; growth activity, negative = inhibition, % at 16 µg/mL (by protocol); 86,000 compounds, 0.25% hits; Clostridium difficile clinical isolate growth, OD600, 24 h; active compounds read low;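 active = mean growth activity at or below -80% and every replicate also at or below -80%; inconclusive = mean at or below -80% but some replicate above -80%; inactive = mean growth activity above -80%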
Numbers stand for hits; i = inactive; ? = inconclusive; nt = no result given.

SMILES | Pf Dd2 growth | C diff growth
CCCNC(=O)N1C[C@H](O)COC[C@H]2O[C@@H](CC(=O)N3CCCCC3)CC[C@@H]21 | i | nt
O=C(C[C@H]1C=C[C@@H](NC(=O)c2cccc(F)c2)[C@H](CO)O1)NCc1ccccc1 | i | nt
CCC(=O)N1[C@H](CO)[C@H](c2ccc(C3=CCCCC3)cc2)[C@H]1CNCC1CCC1 | -85 | i
CCCN(C)C[C@@H]1OCCCC[C@H](C)Oc2ccc(NC(=O)c3ccccc3)cc2C(=O)N([C@H](C)CO)C[C@@H]1C | nt | i
C[C@@H]1CN([C@@H](C)CO)C(=O)c2cccc(NC(=O)CCCCCC(=O)Nc3ccccc3N)c2O[C@H]1CN(C)C(=O)Nc1ccc2c(c1)OCO2 | i | i
Cc1ccc(S(=O)(=O)Nc2ccc3c(c2)C(=O)N([C@@H](C)CO)C[C@@H](C)[C@@H](CN(C)S(=O)(=O)c2ccc(C)cc2)OCCCC[C@@H](C)O3)cc1 | i | nt
COc1cccc(C(=O)Nc2ccc3c(c2)OC[C@H](C)N(C(C)=O)C[C@@H](C)[C@H](OC)CN(C)C3=O)c1 | i | i
C[C@@H]1CN([C@@H](C)CO)C(=O)c2cc(NC(=O)Cc3cn(C)c4ccccc34)ccc2O[C@H]1CN(C)Cc1ccc(C(=O)Nc2ccccc2N)cc1 | -85 | nt
C[C@@H]1CCCCO[C@H](CN(C)CC2CC2)[C@H](C)CN([C@@H](C)CO)C(=O)c2cc(NC(=O)c3ccccc3)ccc2O1 | -84 | i
O=C(C[C@@H]1CC[C@H]2[C@@H](COC[C@@H](O)CN2S(=O)(=O)c2ccccc2F)O1)NCc1ccccc1Cl | i | nt
C[C@@H]1CN([C@H](C)CO)C(=O)c2c(c3ccccc3n2C)-c2ccccc2CO[C@H]1CN(C)C(=O)Nc1ccccc1C(F)(F)F | i | i
COc1ccc2c3c(n(C)c2c1)[C@@H](CO)N(CC1CC1)CC31CCN(C(=O)Nc2ccccc2)CC1 | i | i
C[C@@H]1CCCCO[C@H](CN(C)Cc2ccccc2)[C@H](C)CN([C@@H](C)CO)C(=O)c2cc(NC(=O)c3ccccc3)ccc2O1 | i | i
C[C@H]1CN([C@@H](C)CO)C(=O)Cc2cc(NC(=O)C3CC3)ccc2O[C@H]1CN(C)Cc1ccc(C(F)(F)F)cc1 | -80.4 | i
CCCNC(=O)Nc1ccc2c(c1)OC[C@@H](C)N(Cc1ccccc1)C[C@@H](C)[C@H](OC)CN(C)C2=O | -87 | i
COc1ccc2c3c([nH]c2c1)[C@H](CO)N(C(=O)C1CCOCC1)CC31CCN(Cc2nccs2)CC1 | -88 | i
COc1cccc(NC(=O)N(C)C[C@@H]2Oc3cc(C#Cc4ccncc4)ccc3S(=O)(=O)N([C@@H](C)CO)C[C@@H]2C)c1 | i | i
C[C@@H]1CN([C@@H](C)CO)S(=O)(=O)c2ccc(-c3ccccc3)cc2O[C@@H]1CN(C)C(=O)c1ccc2c(c1)OCO2 | i | i
C[C@H](CO)N1C[C@H](C)[C@H](CN(C)C(=O)C2CCCCC2)OCCCC[C@H](C)Oc2ccc(NS(=O)(=O)c3cn(C)cn3)cc2C1=O | i | i
CC(=O)N[C@@H]1CC[C@H](CCNC(=O)Nc2ccc(C(F)(F)F)cc2)O[C@H]1CO | i | -93.8
COCCNC(=O)C[C@@H]1C[C@@H]2c3cc(NC(=O)Nc4ccccc4)ccc3O[C@@H]2[C@@H](CO)O1 | i | i
C[C@H]1CCCCO[C@@H](CN(C)Cc2ccccc2)[C@@H](C)CN([C@@H](C)CO)C(=O)c2cc(NC(=O)Nc3ccc4c(c3)OCO4)ccc2O1 | -86 | i
C[C@H](CO)N1C[C@H](C)[C@H](CN(C)C(=O)C2CC2)Oc2cc(C#Cc3ccncc3)ccc2S1(=O)=O | i | nt
C[C@H](CO)N1C[C@H](C)[C@@H](CN(C)C(=O)Cc2ccncc2)Oc2cc(C#CC3CCCC3)ccc2S1(=O)=O | -85 | i
CCC(=O)N(C)C[C@@H]1Oc2cc(C#C[C@H](C)O)ccc2S(=O)(=O)N([C@@H](C)CO)C[C@@H]1C | i | i
SMILES | Pf Dd2 growth | C diff growth
C[C@@H]1CN([C@H](C)CO)C(=O)c2cc(NC(=O)Nc3ccc(F)cc3)ccc2O[C@@H](C)CCCCO[C@H]1CN(C)S(=O)(=O)c1ccccc1 | i | i
C[C@@H]1CN([C@@H](C)CO)S(=O)(=O)c2ccc(C3=CCCCC3)cc2O[C@H]1CN(C)C(=O)Cc1ccccc1 | i | i
COc1cccc(C#Cc2cnc3c(c2)C(=O)N([C@@H](C)CO)C[C@H](C)[C@@H](CN(C)C(=O)C2CCCCC2)O3)c1 | -86 | i
C[C@H]1CCCCO[C@H](CN(C)Cc2ccc(C(=O)O)cc2)[C@@H](C)CN([C@@H](C)CO)C(=O)c2cc(NC(=O)Nc3cccc4ccccc34)ccc2O1 | i | i
C[C@H](CO)N1C[C@H](C)[C@@H](CN(C)C(=O)NC2CCCCC2)Oc2ccc(NC(=O)Cc3cn(C)c4ccccc34)cc2CC1=O | i | i
Cc1cccc(S(=O)(=O)N2C[C@@H](O)COC[C@H]3O[C@@H](CC(=O)NCCCN4CCOCC4)CC[C@@H]32)c1 | i | nt

Bioassay records: PubChem, Broad Institute
